# Screens: PubChem BioAssay, several laboratories
# Rows were chosen to be rich in hits. Some 1.4% of all compounds tested hit in one or more screens of this group.
# APOBEC3A inh: blocks human APOBEC3A ssDNA deamination; recombinant A3A, FAM/TAMRA ssDNA deamination fluorescence; 330,000 tested, 0.41% active; inhibition, % at 20 µM; P31941;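 active means at least 40% inhibition at 20 µM here, with at most 30% in a related deaminase screen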;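 further: plate controls were A3A with DMSO for no effect and wells lacking A3A enzyme for full effect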
# VLA-4 inh: inhibition in a human VLA-4 binding assay | P13612 | VLA-4 expressing cells, ligand binding flow cytometry | inhibition, % (about 7 µM as worked out from the volumes in the protocol) | 330,000 tested, 0.2% active | AID 2557; in the data active means inhibition above about 50%
# Target sequence (P13612 whole entry, looked up): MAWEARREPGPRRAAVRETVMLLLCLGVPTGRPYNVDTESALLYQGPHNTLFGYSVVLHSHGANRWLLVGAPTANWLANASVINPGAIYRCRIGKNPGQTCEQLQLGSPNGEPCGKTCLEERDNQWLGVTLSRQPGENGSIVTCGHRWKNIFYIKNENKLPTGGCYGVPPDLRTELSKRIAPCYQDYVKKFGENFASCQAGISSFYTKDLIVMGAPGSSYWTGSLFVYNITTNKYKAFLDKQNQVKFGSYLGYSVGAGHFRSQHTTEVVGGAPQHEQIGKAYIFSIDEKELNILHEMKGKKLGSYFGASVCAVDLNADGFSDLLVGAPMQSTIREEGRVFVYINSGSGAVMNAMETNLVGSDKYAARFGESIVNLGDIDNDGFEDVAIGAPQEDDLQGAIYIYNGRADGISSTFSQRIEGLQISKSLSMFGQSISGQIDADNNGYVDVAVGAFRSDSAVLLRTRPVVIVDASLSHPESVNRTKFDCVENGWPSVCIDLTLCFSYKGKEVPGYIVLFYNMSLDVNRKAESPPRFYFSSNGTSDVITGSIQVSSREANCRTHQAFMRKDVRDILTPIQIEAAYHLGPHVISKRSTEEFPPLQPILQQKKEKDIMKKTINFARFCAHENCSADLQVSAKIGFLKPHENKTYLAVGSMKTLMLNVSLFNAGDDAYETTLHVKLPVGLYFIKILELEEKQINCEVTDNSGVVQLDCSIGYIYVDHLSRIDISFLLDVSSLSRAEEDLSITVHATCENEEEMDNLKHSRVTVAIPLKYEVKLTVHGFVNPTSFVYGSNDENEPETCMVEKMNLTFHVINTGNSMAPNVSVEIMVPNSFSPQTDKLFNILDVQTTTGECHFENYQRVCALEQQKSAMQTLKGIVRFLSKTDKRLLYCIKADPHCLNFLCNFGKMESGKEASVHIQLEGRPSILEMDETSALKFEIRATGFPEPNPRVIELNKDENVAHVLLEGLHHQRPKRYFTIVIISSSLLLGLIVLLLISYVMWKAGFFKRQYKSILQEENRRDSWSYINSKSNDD
# GRK2 aptamer HTS: inhibitors of human GRK2 displacing RNA aptamer | P25098 | bead flow cytometry, FAM-aptamer displacement from GRK2 | inhibition of aptamer binding, % at 10 µM | 330,000 tested, 0.59% active;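 active means inhibition of aptamer binding above 40%, roughly 3 SD of noise, on plates passing a quality check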;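 further: median bead fluorescence of bound FAM aptamer so fluorescent compounds give negative values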
# A3G deaminase: APOBEC3G (human) deaminase inhibition | recombinant A3G, ssDNA deamination FAM/TAMRA fluorescence | inhibition, % at 20 µM | 330,000 tested, 0.28% active;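 active means inhibition of at least 40% at 20 µM, with no more than 30% in the related APOBEC3A deaminase screen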;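 further: plate controls were DMSO wells with A3G for no effect and wells lacking A3G enzyme for full effect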
# VLA-4 mod pick: confirmation of allosteric modulators of human VLA-4 integrin. shares compounds with VLA-4 inh. U937 cells, HUTS-21 LIBS mAb binding, flow cytometry; LDV ligand present at threefold Kd. 1,300 tested, 2% active. inhibition, % at 6.7 µM; in the data active means inhibition above about 40%;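 further: 0% = ligand without compound and 100% = no ligand background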
# * = called active by the depositor; i = inactive; . = not tested or not shown; ! = a repeat was not active.
SMILES,APOBEC3A inh,VLA-4 inh,GRK2 aptamer HTS,A3G deaminase,VLA-4 mod pick
O=C(NCCc1ccc(Cl)cc1)c1ccc2nc(N3CCOCC3)sc2c1,1,43,0,-4,13
COC(=O)C(Cc1cnc[nH]1)NC(=O)C1CCC(=O)N1 (stereo not drawn),0,58*,4,-7,3
COc1cc(/C=N/Nc2ncc(C(F)(F)F)cc2Cl)cc(OC)c1OC,0,41,0,-4,7
CCN1CCCC1CNC(=O)C(=O)NC1CC1 (stereo not drawn),1,46,6,1,-2
Cn1nnnc1SCCNCC#Cc1ccccc1,4,-6,0,0,.
COC(=O)C1=C(C)N(Cc2ccccc2)C(=NCc2cccc(C(F)(F)F)c2)N[C@H]1c1cccc(C(F)(F)F)c1,-2,32,0,-6,.
CC1=CC(C)C(COC(=O)CN2CCCCC2)C(C)C1 (stereo not drawn),-2,-2,2,-4,.
CCCC(=O)Nc1ccc(C(=O)Nc2nc(CC(=O)OCC)cs2)cc1,0,56*,1,-9,2
Cc1ccc(NC(=O)C2C3CC4OC(=O)C2C4C3)cc1Cl (stereo not drawn),-2,56*,2,-5,-6
O=C(Nc1nc(-c2nc3ccccc3s2)cs1)c1ccco1,0,78*,0,-6,3
COc1cccc2cc(C(N)=O)oc12,-3,51*,2,-9,-4
O=C1Nc2ccc(C(F)(F)F)cc2N2CCCC12 (stereo not drawn),-2,-12,0,-7,.
COc1ccccc1-n1cnnc1SCC(=O)Nc1ccccc1,-1,8,0,-9,.
CCOC(=O)CSc1ccc2nnc(-c3cccnc3)n2n1,4,-24,0,-7,9
O=C(Cn1ncc2c1-c1ccccc1OC2)N(Cc1ccco1)C1CCCCC1,1,0,0,0,.
CCOC(=O)c1[nH]c(C)c(C(=O)OCC(=O)N2CCCCC2C)c1C (stereo not drawn),-8,61*,3,-6,16
Cc1cccc(N2CC(C(=O)Nc3nnc(SCC(=O)Nc4nccs4)s3)CC2=O)c1 (stereo not drawn),2,-3,2,-3,.
CC(=O)Nc1ccc(S(=O)(=O)Nc2nc3ccccc3nc2Cl)cc1,-1,42,0,-7,5
CCn1c(O)c(/C=C2\C=Nc3ccccc32)sc1=O,0,44,0,-2,-11
CC1=C(C(=O)OCc2ccccc2)C(c2ccccc2Cl)NC(=O)N1CCCCCC(=O)O (stereo not drawn),-4,-5,0,-13,.
CC(=O)c1ccccc1NS(=O)(=O)c1ccc2c(c1)CC(=O)N2,2,7,13,4,2
COc1c(F)c(F)c(C(=O)O)c(Nc2ccccc2)c1F,-1,14,2,-6,.
O=S(=O)(Nc1ncccn1)c1ccccc1,-2,15,3,-3,3
CCN(CC)CCOc1ccc(Br)cc1,-4,9,0,-6,.
CCN(C[C@H]1N[C@@](Cc2ccccc2)(C(=O)OC)[C@H]2C(=O)N(Cc3ccccc3)C(=O)[C@@H]12)C(=O)c1ccccc1,2,50*,1,4,4
SMILES,APOBEC3A inh,VLA-4 inh,GRK2 aptamer HTS,A3G deaminase,VLA-4 mod pick
O=C(c1ccc2nc(N3CCOCC3)sc2c1)N1CCCC1,0,34,5,-6,.
CC(C)c1ccc(S(=O)(=O)N2CCN(CC(O)CN3CCOCC3)CC2)cc1 (stereo not drawn),-3,0,0,-9,.
CCOC(=O)c1c(NC2=NS(=O)(=O)c3ccccc32)sc2c1CCC(C)C2 (stereo not drawn),-2,60*,2,-4,5
CCCOc1ccc(N2C(=O)CC(NCCCN3CCC(C(N)=O)CC3)C2=O)cc1 (stereo not drawn),2,5,0,2,.
O=C1Nc2ccc(F)cc2C12OCCO2,-3,51*,0,-4,0
Cc1ccc(OCCN2C(=O)c3ccccc3C2=O)c(C)c1,-1,-10,0,-2,.
Cc1cccc(NC(=O)C2CCN(C(=O)c3ccccc3C)CC2)n1,-4,-3,1,-4,-3
O=S(=O)(Nc1ncccn1)c1ccc(Cl)cc1,-3,8,0,-5,0
CCOC(=O)c1c(NC(=O)C2c3ccccc3Oc3ccccc32)sc(C(C)=O)c1C,2,-9,0,-3,0
O=C(OCC(=O)c1ccc(Cl)cc1Cl)c1ccc2c(c1)C(=O)N(c1cccc3ncccc13)C2=O,3,1,0,1,.
Cc1ccc(NS(=O)(=O)c2c(C(=O)N3CCOCC3)c(C)n(C)c2C)cc1,-2,29,1,-6,.
O=C(c1ccc(Cl)c(NC2=NC3CS(=O)(=O)CC3S2)c1)N1CCN(c2ccc(F)cc2)CC1 (stereo not drawn),-5,15,0,-6,0
CC(=O)c1ccc(NC(=O)C(C)OC(=O)CCCN=C2NS(=O)(=O)c3ccccc32)cc1 (stereo not drawn),4,-1,1,7,.
CSc1ncccc1C(=O)OCC(=O)Nc1ccc(S(=O)(=O)N2CCCC2)cc1,2,43,0,5,7
O=C(Nc1ccccc1Cl)OCc1cncs1,-3,-15,3,-1,0
CSC(=NNC(=O)c1ccccc1O)SC,-5,88*,.,-5,5
Cc1ccc(NC(=O)COc2ncnc3c(Cl)cc(Cl)cc23)cc1[N+](=O)[O-],-1,40,1,0,-22
Cc1cc2c(cc1C)C(c1cccc(F)c1)CC(=O)N2 (stereo not drawn),4,0,0,-1,-4
CCOc1ccccc1NC(=O)Cn1c(=O)oc2cc(Cl)ccc21,-3,13,2,-8,2
Cc1ccc(NC(=O)N(C)c2ccccc2)cc1,.,-2,1,.,-7
O=C(CSc1ccc2ccccc2n1)NC1CC1,-3,7,1,-5,.
CCO[C@H]1OC(C(=O)Nc2ccccc2)=C[C@@H](C)[C@@H]1CCCO,1,91*,2,-2,-6
CC(=O)N=C1SC2CS(=O)(=O)CC2N1c1ccccc1Cl (stereo not drawn),1,-4,0,-1,.
CO/N=C/C(=N\Nc1ccc(OC)cc1)C(=O)c1ccc(OC)cc1,2,91*,0,2,-1
Cc1ccc2oc(-c3ccccc3)nc2c1,-4,94*,0,-2,5
CC1CCCCN1S(=O)(=O)c1ccc(N(C(=O)c2cnccn2)C(C(=O)NC2CCCC2)c2cccs2)cc1 (stereo not drawn),-1,45,1,-9,0
CCn1c(C)nc2cc(S(=O)(=O)C(F)F)ccc21,6,-4,2,16,.
COc1ccc(NC(=O)CS(=O)(=O)c2ccc(C)cc2)c(OC)c1,-5,0,0,-5,.
N#CCc1ccc(NC(=O)Cn2c(=O)oc3ccccc32)cc1,-3,14,1,-4,-15
